High-throughput results as filed in PubChem.
An excerpt weighted towards active compounds, which were near 14% of everything screened.
HCV inh: qHTS Assay for Inhibitors of Hepatitis C Virus (HCV) | Potency, µM (highest dose often 41.8 µM), inactives show at the top dose activity change, negative = inhibition, hits mostly inhibitors | actives 3.4% (n = 340,000) | Huh7.5.1 HCVcc-Cre infection, luciferase reporter, 44 h; also: potency is read from the fitted curve at half-maximal effect
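Reporter virus HCVcc-Cre (~0.5 moi) infects cells exposed to compound; seeding density 1,000 cells/well with 4 h settling beforehand. Luminescence, 15 sec read, taken 44 h post-infection following a 15 min RT substrate incubation.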
LASV entry inh: qHTS for Inhibitors of binding or entry into cells for Lassa Virus; Potency, µM (titrated, usually from 37.9 µM), inactives show at the highest dose activity change, negative = inhibition, actives largely listed as inhibitors; AID 540256, 2011; actives 1.2% (n = 300,000); Lassa virus pseudotype entry inhibition, cell reporter; calls by dose curve; tested in HEK293 cells; also: potency is read from the fitted curve at half-maximal effect; nearly all actives have a fitted effect of over 50% in size
HCMV inh: qHTS Assay for inhibitors of the human cytomegalovirus (HCMV) | actives 4.5% (n = 410,000) | activity change, negative = inhibition, % at 57.5 µM | HFF cells, HCMV-luciferase reporter, 72 h; stronger effect = lower value; in the data active = activity change below about -60%; inconclusive = no clear call, values can overlap the other calls; inactive = above about -39%
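Two-dose cell screen: HFF monolayers treated with compounds and infected with luciferase-expressing HCMV at 1 PFU/cell, 72 h at 37C, then lysed for luciferase measurement.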
Pf growth 48h: Primary qHTS for delayed death inhibitors of the malarial parasite plastid, 48 hour incubation. P. falciparum luciferase growth in erythrocytes, 48 h. Potency, µM (highest dose often 28.7 µM), inactives show at the highest dose activity change, negative = inhibition, hits mostly inhibitors. actives 5.9% (n = 310,000). AID 504832, 2011; also: potency is read from the fitted curve at half-maximal effect
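In quantitative HTS format, infected erythrocytes bearing luciferase-reporter parasites were treated for a single generation at 37 C. Luminescence after adding detection reagent served as the growth measure.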
Pf growth 96h: Primary qHTS for delayed death inhibitors of the malarial parasite plastid, 96 hour incubation. P. falciparum luciferase reporter growth, 96 h. Potency, µM (highest dose often 28.7 µM), without a hit: at the top dose activity change, negative = inhibition, actives largely listed as inhibitors. actives 6.9% (n = 320,000); also: potency is read from the fitted curve at half-maximal effect
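Luminescence readout: decreased luciferase signal marks inhibited growth of reporter-expressing P. falciparum in infected red cells (2% hematocrit, 0.05% parasitemia final), exposed to compound two generations (96 h, 37 C, 5% CO2).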
Marburg entry inh: qHTS for inhibitors of binding or entry into cells for Marburg Virus. Marburg virus pseudotyped entry inhibition, cell reporter. Potency, µM (doses to about 37.8 µM), inactives show top-dose activity change, negative = inhibition, most hits filed as inhibitors. actives 1.8% (n = 300,000). AID 540276, 2011; calls by dose curve; tested in HEK293 cells; also: potency is read from the fitted curve at half-maximal effect
* = called active by the depositor; ? = inconclusive; . = no result given; [ ] = remark or other dose. Unless noted, calls follow the shape of the dose curve; as a rule, active = well fitted inhibition curve with a large enough effect; inconclusive = small, poorly fitted or top-dose-only effect, or another doubt; inactive = no such curve, though single readings can be large or run the other way. % is scaled to controls: 0 for no effect and ±100 for the full control effect.

SMILES | HCV inh | LASV entry inh | HCMV inh | Pf growth 48h | Pf growth 96h | Marburg entry inh
COc1cc2c(cc1OC)C1OC(c3ccsc3)(C2)Oc2cc(C)oc(=O)c21 (stereo not drawn) | . | . | . | ? | 1.7µM* | -40%[14.2 µM]
O=C(CSc1nnc(NC(=O)C2CC(=O)N(c3ccccc3)C2)s1)NC1CCCC1 (stereo not drawn) | . | 18% | -6 | 4% | 0% | 9%
O=C(NNc1nc(-c2ccc(F)cc2)cs1)c1ccccc1 | ? | ? | -99* | 5.2µM* | 8.3µM* | ?
CCC[C@@H](CN[C@@H](CNC)C(C)C)NCCCCc1ccccc1 | ? | . | ? | ? | 12µM* | .
Cc1n(CC(O)COC2CCCCC2)c2ccccc2[n+]1C (stereo not drawn) | 19% | 10% | -19 | 6.6µM* | 27% | -2%
CCOc1ccc(N2CC(C(=O)Nc3cccnc3)CC2=O)cc1 (stereo not drawn) | 3% | . | -6 | -21% | 12µM* | .
CCOc1cc(-c2nc3ccccn3c2NCC2CCCO2)ccc1O (stereo not drawn) | 1% | -17% | 11 | -9% | 12µM* | 1%
Clc1ccc2c(c1)c1ccccc1n2CN1CCOCC1 | ? | 8% | -13 | 20% | . | -1%
Cc1cc(C)c(C(=O)/C=C/C=C/c2ccccc2)c(=O)[nH]1 | 1% | -14% | 12 | 45% | 43% | 5%
COc1cc2ccc(=O)oc2c(O)c1O | -14% | . | 14 | . | . | .
Cn1cc(Br)c(C(=O)Nc2sc3c(c2C#N)CCC3)n1 | 13% | 11% | -4 | 95% | 31% | 7%
COc1ccc(CCn2c(-c3cc([N+](=O)[O-])cc([N+](=O)[O-])c3)nc3nc4ccccc4nc32)cc1 | -3% | 14% | -19 | ? | 0.74µM* | ?
COc1ccccc1NC(=O)c1cn(-c2ccccc2)nc1-c1ccccc1 | . | -4%[46.1 µM] | -1 | . | . | 6%[46.1 µM]
Cc1ccc(SCc2ccc(C(=O)Nc3ccccc3C(=O)NC(C)C)cc2)cc1 | -1% | -21% | 31 | -5% | 423% | ?
O=C(C1CCN(Cc2ccc(OCc3ccccc3)cc2)CC1)N1CCCC1 | -24% | -7% | 51 | -10% | . | 0%
Cc1ccc(/C=C2\SC(=S)N(CCC(=O)NCCCN3CCOCC3)C2=O)cc1 | ? | 4%[46.1 µM] | 8 | -25% | ? | ?
Clc1ccc2c(NCCNC3CCCCC3)ccnc2c1 | 7.9µM* | ? | -84* | . | . | 1.6µM*
CN1/C(=C\C(=O)COC(=O)c2ccc([N+](=O)[O-])o2)C(C)(C)c2ccccc21 | 22% | 9% | -22 | ? | 13µM* | 4%
OCCC#Cc1ccc(CN2CCN(CCc3ccccc3)C(CCO)C2)cc1 (stereo not drawn) | 4% | ? | 79 | ? | 8.3µM* | 4%[46.1 µM]
COC(=O)c1cc(S(=O)(=O)NCC(C)c2ccccc2)c[nH]1 (stereo not drawn) | . | . | 5 | . | . | .
CN(CC(=O)Nc1ccc(F)cc1)C(=O)c1cccc(S(=O)(=O)N2CCN(c3ccc(F)cc3)CC2)c1 | 8.9µM* | ? | -63* | 12µM* | ? | ?
COc1nnc(-c2ccc(N3CCCCC3)c(NC(=O)C3CCCCC3)c2)c2ccccc12 | -9% | 17% | -101* | 20% | . | 2%
OC(CN1CCN(Cc2ccc3c(c2)OCO3)CC1)c1c[nH]c2ccccc12 (stereo not drawn) | ? | ? | -88* | ? | 5% | -28%
Cn1cc(CN2CCCC(CNC(=O)c3ccc4c(c3)OCO4)C2)c2ccccc21 (stereo not drawn) | -11% | 18%[46.1 µM] | 52 | -28% | ? | 7.9µM*
COc1ccccc1N1CCN(C(=O)C(=O)c2cn(CC(=O)N3CCCCCC3)c3ccccc23)CC1 | 2% | 1% | -38 | 9.3µM* | 7.4µM* | -3%
CCOc1ccc(-c2n[nH]c(C)c2-c2ccccc2OC)c(O)c1 | ? | ? | -22 | 3.3µM* | -28% | ?
